We go through 16 molecules from PubChem BioAssay (NCI).

Where “and” joins values, the source holds several entries; their conditions need not be identical. Identical values can stand only once. The panel holds about 83,000 compounds, 20% with a hit somewhere; the sample as a whole holds those more often.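 Step 1: grow cells in 96-well plates. Step 2: add test compound at a single concentration. Step 3: incubate 48 h. Step 4: record percent growth.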 Calls of active or inactive are those of the source. The calls were made as follows: active = growth percent below 10; inactive = the rest.

Among the test systems are T-47D breast; BT-549 breast; MDA-MB-435 melanoma; SW-620 colon; MCF7 breast; HCT-116 colon; HCC-2998 colon; KM12 colon.
Test in all cases: NCI-60 one-dose screen, 48 h (100 = growth as untreated, 0 = no growth, -100 = all killed)
Holding throughout (settings): 10 µM unless noted

As to `O=C(N/N=C\c1ccc(F)cc1)c1ccc2nc(-c3ccc(Br)cc3)[nH]c2c1`, the growth is 75.6% (inactive) in the assay on T-47D breast; 73.5% (inactive) in the assay with BT-549 breast; 40.7% (inactive) in the assay with MDA-MB-435 melanoma; 2.87% (active) in the assay on SW-620 colon; 9.41% (active) with MCF7 breast; -21% (active) with HCT-116 colon. Further, the growth in the assay on HCC-2998 colon was 31.3% (inactive); in the assay with KM12 colon it was 16% (inactive).
For `Cn1cc(C2=C(c3coc4cc(Br)ccc34)C(=O)NC2=O)c2ccccc21`, the growth with T-47D breast was 70% (inactive); in the assay with BT-549 breast it was 82.6% (inactive); in the assay on MDA-MB-435 melanoma, 8.23% (active); in the assay with SW-620 colon it was 42.1% (inactive); in the assay on MCF7 breast, 51.2% (inactive); in the assay on HCT-116 colon it was 57.4% (inactive). The growth in the assay with HCC-2998 colon was 104% (inactive); in the assay with KM12 colon, 80.5% (inactive).
Take `CC[C@]12CC(C(=O)OC)=C3Nc4ccccc4[C@@]34CCN(C14)[C@@H]1c3cc4c(cc3O[C@@H]1[C@H]2O)NC1=C(C(=O)OC)C[C@@]2(CC)C3N(CC[C@@]143)C[C@H]1O[C@H]12` (stereo partly drawn): the growth in the assay on T-47D breast is 18.2% (inactive); with BT-549 breast, 33.9% (inactive); with MDA-MB-435 melanoma it was -10.9% (active); in the assay on SW-620 colon it was 23.5% (inactive); in the assay with MCF7 breast, 4.36% (active); in the assay on HCT-116 colon, 2.44% (active). For the same molecule, the growth with HCC-2998 colon is -41.3% (active); in the assay on KM12 colon it was 13.4% (inactive).
Consider `O=C1/C(=C/c2cc(F)cc(F)c2)Cc2cc3c(cc21)OCO3`, for which the growth is 47.6% (inactive) in the assay with T-47D breast; 35.4% (inactive) with BT-549 breast; -44.3% (active) in the assay on MDA-MB-435 melanoma; 28.1% (inactive) in the assay on SW-620 colon; 29% (inactive) in the assay with MCF7 breast; 26.8% (inactive) in the assay with HCT-116 colon. The growth with HCC-2998 colon was 65% (inactive); in the assay with KM12 colon it was 34.6% (inactive).
`CC1=C(C)C(=O)C(Nc2cccc(C(=O)OC(C)(C)C)c2)=C(Cl)C1=O`: the growth in the assay with T-47D breast is 4.99% (active); with BT-549 breast it was 106% (inactive); in the assay on MDA-MB-435 melanoma it was 103% (inactive); in the assay on SW-620 colon, 88.7% (inactive); in the assay on MCF7 breast it was 46.3% (inactive); in the assay with HCT-116 colon, 72.6% (inactive). Further, the growth in the assay on HCC-2998 colon was 99% (inactive); in the assay on KM12 colon, 99.2% (inactive).
As for `Nc1ncc(-c2ccc3ncnc(NCc4ccccc4)c3c2)cn1`, the growth with T-47D breast was 15% (inactive); in the assay on BT-549 breast it was 34.5% (inactive); with MDA-MB-435 melanoma, 65.1% (inactive); in the assay on SW-620 colon, 73.7% (inactive); with MCF7 breast it was 19.3% (inactive); in the assay on HCT-116 colon, 66.5% (inactive). For the same molecule, the growth is 59.8% (inactive) in the assay with HCC-2998 colon and 72.1% (inactive) in the assay with KM12 colon.
`Cc1cc(=O)[nH]c(O)c1C#N`: the growth in the assay with T-47D breast was 105% (inactive); with BT-549 breast it was 113% (inactive); in the assay on MDA-MB-435 melanoma, 105% (inactive); in the assay on SW-620 colon, 96.6% (inactive); in the assay with MCF7 breast, 99.9% (inactive); with HCT-116 colon it was 104% (inactive). The growth in the assay on HCC-2998 colon is 114% (inactive); in the assay on KM12 colon, 102% (inactive).
`C=CCSC1=NC2C(N(CC)C(=O)N2CC)N1/N=C/C=C/c1ccccc1OC` (stereo not drawn): the growth with T-47D breast was 68.9% (inactive); in the assay with BT-549 breast, 79.8% (inactive); with MDA-MB-435 melanoma, 2.79% (active); in the assay on SW-620 colon, 69.7% (inactive); with MCF7 breast, 42.5% (inactive); in the assay with HCT-116 colon, 73.7% (inactive). The growth with HCC-2998 colon was 97.8% (inactive); in the assay on KM12 colon, 57.8% (inactive).
For the molecule `CCOc1cccc(/C(N)=N/C(N)=N/c2nc3ccccc3s2)c1`, the growth is 73.1% (inactive) in the assay with T-47D breast; 102% (inactive) with BT-549 breast; 99.9% (inactive) with MDA-MB-435 melanoma; 102% (inactive) in the assay with SW-620 colon; 72.6% (inactive) in the assay on MCF7 breast; 72.3% (inactive) in the assay on HCT-116 colon. Moreover, the values for the growth in the assay on HCC-2998 colon and in the assay with KM12 colon were 111% (inactive) and 46.4% (inactive), respectively.
Regarding `O=C(COc1ccc(/C=C2\C(=O)Nc3ccc(Cl)cc32)cc1)Nc1ccc(Cl)cc1`, the growth was 68.8% (inactive) with T-47D breast; 70.2% (inactive) in the assay with BT-549 breast; 55.6% (inactive) in the assay with MDA-MB-435 melanoma; 45.5% (inactive) in the assay with SW-620 colon; 56.3% (inactive) in the assay with MCF7 breast; 15.9% (inactive) with HCT-116 colon. In addition, the results for the growth in the assay with HCC-2998 colon and with KM12 colon were 89% (inactive) and 43.2% (inactive), respectively.
As for `Cn1c2nc3ccccc3c-2cc2ccccc21`, the growth is 37.4% (inactive) in the assay with T-47D breast; 101% (inactive) in the assay on BT-549 breast; 39.5% (inactive) with MDA-MB-435 melanoma; 28.3% (inactive) in the assay with SW-620 colon; 10.9% (inactive) with MCF7 breast; 22.1% (inactive) in the assay with HCT-116 colon. In addition, the figures for the growth in the assay on HCC-2998 colon and in the assay on KM12 colon were 52.9% (inactive) and 31.8% (inactive), respectively.
In the case of `CN(C)c1ccc(/C=N/Nc2nc(N/N=C/c3ccc(N(C)C)cc3)nc(N3CCCCC3)n2)cc1`, the growth is 46% (inactive) in the assay on T-47D breast; 111% (inactive) with BT-549 breast; 60.4% (inactive) in the assay on MDA-MB-435 melanoma; 64.2% (inactive) with SW-620 colon; 31.1% (inactive) in the assay with MCF7 breast; 14.9% (inactive) in the assay with HCT-116 colon. Besides, the values for the growth in the assay with HCC-2998 colon and in the assay on KM12 colon were 103% (inactive) and 93% (inactive), respectively.
With `COc1ccc2c(c1)c(-c1nc(N)nnc1-c1c[nH]c3ccccc13)cn2C`, the growth in the assay with T-47D breast is 41.2% (inactive); in the assay with BT-549 breast, 49.2% (inactive); with MDA-MB-435 melanoma it was -47.8% (active); in the assay on SW-620 colon, 17.2% (inactive); in the assay on MCF7 breast it was 15% (inactive); in the assay on HCT-116 colon, 23.1% (inactive). Further, the growth with HCC-2998 colon was 82.9% (inactive); in the assay on KM12 colon, 24.4% (inactive).
Take `C/C=C/CC(C)C(O)[C@H](NC(=O)[C@@H]1CCCN1C(=O)[C@](C)(CC)NC(=O)CCCCCCCCC)C(=O)N[C@@](C)(CC)C(=O)N[C@@H](CCC(N)=O)C(=O)N[C@H](CCC(N)=O)C(=O)NC(C)(C)C(=O)NC(C)(C)C(=O)N[C@@H](CCC(N)=O)C(=O)N[C@H](CC(C)C)C(=O)N[C@H](CO)CC(C)C` (stereo partly drawn): the growth with T-47D breast was 61.9% (inactive) and -23.3% (active); in the assay on BT-549 breast it was -72.4% (active); in the assay with MDA-MB-435 melanoma, 17.4% (inactive) and -95.1% (active); with SW-620 colon it was 83.1% (inactive) and 14.5% (inactive); with MCF7 breast it was 51.9% (inactive) and -62.3% (active); in the assay with HCT-116 colon, 70.6% (inactive) and -7.45% (active). The growth in the assay with HCC-2998 colon is 32.6% (inactive) and -57.5% (active); with KM12 colon it was 21.6% (inactive) and -65% (active).
In the case of `Cc1csc(/N=C(N)/N=C(\N)c2cccnc2)n1`, the growth with T-47D breast was 85.5% (inactive); in the assay with BT-549 breast it was 77.6% (inactive); in the assay on MDA-MB-435 melanoma it was 6% (active); in the assay on SW-620 colon, 53.2% (inactive); in the assay on MCF7 breast it was 82.1% (inactive); in the assay on HCT-116 colon, 55.1% (inactive). In addition, the growth in the assay on HCC-2998 colon is 90.2% (inactive); with KM12 colon it was 48.8% (inactive).
Turning to `CC(C)=CCC[C@](C)(O)[C@H]1CC[C@]2(C)[C@@H]1CC[C@@H]1[C@@]3(C)CC[C@H](N)C(C)(C)[C@@H]3CC[C@]12C`, the growth was 107% (inactive) in the assay with T-47D breast; 98.8% (inactive) with BT-549 breast; 94.2% (inactive) with MDA-MB-435 melanoma; 8.73% (active) with SW-620 colon; 3.07% (active) with MCF7 breast; -28.2% (active) with HCT-116 colon. Further, the growth is 63.3% (inactive) in the assay on HCC-2998 colon and 48.9% (inactive) in the assay on KM12 colon.
